From PubChem BioAssay AID1159580 (chemical genetic matrix, 2015)
“And” between values parts separate entries of the source, which are not always exact repeats. Equal values may be shown once. The campaign covered roughly 5,500 compounds. About 2,000 (36%) were called active. About 18% were inconclusive and are not listed. Rule as the data show it: active = normalized growth mostly below about 0.91 (no sharp cut-off); inconclusive = no clear call, values can overlap the other calls; inactive = mostly above about 0.92. Some of the results follow.

Test: chemical genetic growth profiling, strain panel (AID 1159580);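 also: tested at 20 µM; growth read once vehicle control cultures reached saturation at 30 °C; 1 = growth at the plate median or of vehicle wells; lower values mean less growth of the strain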
Details: S. cerevisiae deletion strains, growth OD

Measured: normalized growth

Cn1cc[nH]c1=S
inactive: locus YAL021C, strain ccr4, hits give low values 0.981 | locus YAL026C, strain drs2, hits give low values 0.99 | locus YAL030W, strain snc1, hits give low values 0.99 | locus YBL061C, strain skt5, hits give low values 0.99 | locus YBR009C, strain hhf1, hits give low values 1.03 | locus YBR021W, strain FUR4, hits give low values 0.991 | locus YBR023C, strain chs3, hits give low values 0.98 | locus YBR171W, strain sec66, hits give low values 0.99 | locus YBR229C, strain ROT2, hits give low values 1.01 | locus YBR231C, strain swc5, hits give low values 1 | locus YBR279W, strain paf1, hits give low values 0.974 | locus YCL011C, strain gbp2, hits give low values 0.967 | locus YCL016C, strain dcc1, hits give low values 0.963 | locus YCL029C, strain bik1, hits give low values 0.976 | locus YCL069W, strain vba3, hits give low values 0.999 | locus YCR088W, strain abp1, hits give low values 0.991 | locus YDL005C, strain med2, hits give low values 0.963 | locus YDL035C, strain GPR1, hits give low values 1.01 | locus YDL040C, strain nat1, hits give low values 0.989 | locus YDL074C, strain BRE1, hits give low values 1.02 | locus YDL101C, strain DUN1, hits give low values 0.996 | locus YDL185W, strain tfp1, hits give low values 0.935 | locus YDL192W, strain arf1, hits give low values 0.971 | locus YDR001C, strain nth1, hits give low values 0.989 | locus YDR069C, strain doa4, hits give low values 1.01 | locus YDR101C, strain arx1, hits give low values 1.02 | locus YDR137W, strain rgp1, hits give low values 0.985 | locus YDR159W, strain sac3, hits give low values 0.974 | locus YDR162C, strain NBP2, hits give low values 1.01 | locus YDR195W, strain ref2 0.99 | locus YDR297W, strain sur2, hits give low values 1.01 | locus YDR318W, strain mcm21, hits give low values 0.968 | locus YDR334W, strain swr1, hits give low values 0.973 | locus YDR335W, strain msn5, hits give low values 1 | locus YDR388W, hits give low values 0.991 | locus YDR392W, strain spt3, hits give low values 0.887 | locus YDR502C, strain sam2, hits give low values 0.993 | locus YEL003W, strain gim4, hits give low values 1 | locus YEL037C, strain rad23, hits give low values 0.98 | locus YEL061C, strain CIN8 (second series), hits give low values 0.984 | locus YEL061C, strain CIN8, hits give low values 0.985 | locus YER015W, strain faa2, hits give low values 0.993 | locus YER016W, strain bim1, hits give low values 0.978 | locus YER110C, hits give low values 0.967 | locus YER111C, strain swi4, hits give low values 0.967 | locus YER155C, strain BEM2 (second series), hits give low values 0.976 | locus YER155C, strain BEM2, hits give low values 1 | locus YER167W, strain BCK2, hits give low values 1 | locus YFR010W, strain ubp6, hits give low values 1.01 | locus YGL078C, strain dbp3, hits give low values 0.956 | locus YGL086W, strain mad1, hits give low values 1.01 | locus YGL167C, strain pmr1, hits give low values 0.992 | locus YGL173C, strain kem1, hits give low values 0.987 | locus YGL227W, strain vid30, hits give low values 1.01 | locus YGL240W, strain doc1, hits give low values 0.981 | locus YGL248W, strain PDE1, hits give low values 1 | locus YGL253W, strain hxk2, hits give low values 0.97 | locus YGR078C, strain PAC10, hits give low values 1 | locus YGR135W, strain pre9, hits give low values 0.938 | locus YGR229C, strain SMI1, hits give low values 1.01 | locus YGR252W, strain gcn5, hits give low values 0.958 | locus YHR013C, strain ard1, hits give low values 0.949 | locus YHR027C, strain rpn1, hits give low values 1 | locus YHR030C, strain SLT2, hits give low values 0.997 and 1.04 | locus YHR079C, strain IRE1 (second series), hits give low values 0.971 | locus YHR079C, strain IRE1, hits give low values 1.04 | locus YHR094C, strain hxt1, hits give low values 0.992 | locus YHR129C, strain ARP1, hits give low values 1.01 | locus YHR142W, strain chs7, hits give low values 0.981 | locus YHR200W, strain rpn10, hits give low values 0.971 | locus YIL066C, strain RNR3, hits give low values 1.01 | locus YIL073C, strain SPO22, hits give low values 0.929 | locus YIL125W, strain kgd1, hits give low values 0.986 | locus YIR030C, strain dcg1, hits give low values 0.964 | locus YJL092W, strain hpr5, hits give low values 1 | locus YJL095W, strain BCK1 (second series), hits give low values 0.988 | locus YJL095W, strain BCK1, hits give low values 0.991 and 1.03 | locus YJL115W, strain asf1, hits give low values 0.988 | locus YJL129C, strain trk1, hits give low values 0.963 | locus YJL134W, strain LCB3, hits give low values 0.999 | locus YJL154C, strain vps35, hits give low values 0.984 | locus YJL164C, strain tpk1, hits give low values 1.02 | locus YJL166W, strain qcr8, hits give low values 1.03 | locus YJL168C, strain set2, hits give low values 0.984 | locus YJL187C, strain SWE1 (second series), hits give low values 1 | locus YJR043C, strain POL32, hits give low values 1.02 | locus YJR066W, strain TOR1, hits give low values 0.991 | locus YJR075W, strain HOC1, hits give low values 0.997 | locus YKL009W, strain mrt4, hits give low values 0.966 | locus YKL068W, hits give low values 0.987 | locus YKL085W, strain MDH1 (second series), hits give low values 0.967 | locus YKL085W, strain MDH1, hits give low values 0.967 | locus YKL160W, strain elf1, hits give low values 0.952 | locus YKL190W, strain CNB1, hits give low values 0.985 | locus YKR001C, strain vps1, hits give low values 0.996 | locus YKR026C, strain gcn3, hits give low values 0.985 | locus YKR091W, strain srl3, hits give low values 0.983 | locus YLL001W, strain dnm1, hits give low values 1 | locus YLL026W, hits give low values 1 | locus YLL041C, strain sdh2, hits give low values 1.01 | locus YLR027C, strain aat2, hits give low values 0.991 | locus YLR039C, strain RIC1, hits give low values 0.879 | locus YLR058C, strain SHM2, hits give low values 1 | locus YLR102C, strain apc9, hits give low values 0.972 | locus YLR113W, strain HOG1, hits give low values 1.03 | locus YLR221C, strain rsa3, hits give low values 1.04 | locus YLR258W, strain gsy2, hits give low values 0.979 | locus YLR262C, strain YPT6 (second series), hits give low values 1.06 | locus YLR262C, strain YPT6, hits give low values 0.995 | locus YLR268W, strain sec22, hits give low values 0.981 | locus YLR320W, strain mms22, hits give low values 0.999 | locus YLR330W, strain CHS5, hits give low values 0.995 | locus YLR342W, strain FKS1 (second series), hits give low values 1.01 | locus YLR342W, strain FKS1, hits give low values 0.97 | locus YLR357W, strain rsc2, hits give low values 0.98 | locus YLR370C, strain arc18, hits give low values 0.978 | locus YLR371W, strain rom2, hits give low values 0.983 | locus YLR384C, strain iki3, hits give low values 0.997 | locus YLR418C, strain cdc73, hits give low values 0.965 | locus YML016C, strain PPZ1, hits give low values 1.01 | locus YML032C, strain rad52, hits give low values 0.994 | locus YML120C, strain ndi1, hits give low values 1.01 | locus YML124C, strain tub3, hits give low values 0.977 | locus YMR058W, strain fet3, hits give low values 0.995 | locus YMR078C, strain ctf18, hits give low values 0.96 | locus YMR125W, strain sto1, hits give low values 0.973 | locus YMR129W, hits give low values 1 | locus YMR205C, strain PFK2, hits give low values 0.984 | locus YMR223W, strain ubp8, hits give low values 0.952 | locus YMR231W, strain pep5, hits give low values 0.981 | locus YMR307W, strain GAS1, hits give low values 1.05 | locus YNL067W, strain RPL9B, hits give low values 0.997 | locus YNL071W, strain lat1, hits give low values 0.989 | locus YNL153C, strain GIM3, hits give low values 1.01 | locus YNL183C, strain NPR1, hits give low values 0.993 | locus YNL209W, strain ssb2, hits give low values 0.979 | locus YNL233W, strain BNI4, hits give low values 1 | locus YNL248C, strain rpa49, hits give low values 0.965 | locus YNL250W, strain rad50, hits give low values 0.964 | locus YNL271C, strain bni1, hits give low values 0.97 | locus YNL298W, strain CLA4, hits give low values 0.946 | locus YNL307C, strain MCK1, hits give low values 0.982 | locus YNL322C, strain KRE1 (second series), hits give low values 0.966 | locus YNR049C, strain mso1, hits give low values 0.998 | locus YNR052C, strain pop2, hits give low values 0.962 | locus YOL006C, strain TOP1, hits give low values 0.987 | locus YOL012C, strain htz1 0.891 | locus YOL147C, strain pex11, hits give low values 0.973 | locus YOR001W, strain rrp6, hits give low values 1.03 | locus YOR061W, strain CKA2, hits give low values 1 | locus YOR069W, strain VPS5, hits give low values 1.01 | locus YOR070C, strain gyp1, hits give low values 0.994 | locus YOR080W, strain dia2, hits give low values 1 | locus YOR083W, strain WHI5, hits give low values 0.922 | locus YOR106W, strain vam3, hits give low values 0.977 | locus YOR136W, strain idh2, hits give low values 0.987 | locus YOR144C, strain elg1, hits give low values 0.986 | locus YOR184W, strain ser1, hits give low values 0.974 | locus YOR231W, strain MKK1, hits give low values 1.04 | locus YOR265W, strain rbl2, hits give low values 0.997 | locus YOR270C, strain vph1, hits give low values 1.07 | locus YOR290C, strain snf2, hits give low values 0.955 | locus YOR316C, strain cot1, hits give low values 0.974 | locus YPL051W, strain arl3, hits give low values 0.98 | locus YPL055C, strain LGE1, hits give low values 0.999 | locus YPL078C, strain atp4, hits give low values 1 | locus YPL106C, strain sse1, hits give low values 0.965 | locus YPL240C, strain hsp82, hits give low values 1.02 | locus YPL241C, strain CIN2, hits give low values 1 | locus YPL256C, strain CLN2, hits give low values 1.06 | locus YPR119W, strain clb2, hits give low values 0.968 | locus YPR141C, strain kar3, hits give low values 0.977 | locus YPR163C, strain tif3, hits give low values 0.976 | locus YPR167C, strain met16, hits give low values 0.983 | strain wtn01, hits give low values 0.97
